From PubChem BioAssay (NCATS)
Inconclusive results are not listed. Unmarked numbers belong to inactive results. Calls of active or inactive are those of the source. Calls follow the shape of the dose curve; as a rule, active = well fitted inhibition curve with a large enough effect in the repeat runs; inconclusive = weak or mixed curves; inactive = flat fitted curve, though single readings scatter.
% is scaled to controls: 0 for no effect and ±100 for the full control effect; potency is read from the fitted curve at half-maximal effect.

What follows are compounds tested against Cytochrome P450 2D6 (Homo sapiens) (UniProt P10635) (assay: Cytochrome P450 family 2 subfamily D member 6 (CYP2D6) small molecule antagonists: luciferase biochemical (cell-free) qHTS assay (AID 1645840; also: nearly all actives have a fitted effect of over 55% in size)). Details: P450-Glo CYP2D6 enzyme, luciferin luminescence, 1 h; series mostly up to 57.4 µM; activity change, negative = inhibition: at the top concentration.
Chain of Cytochrome P450 2D6 (Homo sapiens) (P10635 whole entry, looked up): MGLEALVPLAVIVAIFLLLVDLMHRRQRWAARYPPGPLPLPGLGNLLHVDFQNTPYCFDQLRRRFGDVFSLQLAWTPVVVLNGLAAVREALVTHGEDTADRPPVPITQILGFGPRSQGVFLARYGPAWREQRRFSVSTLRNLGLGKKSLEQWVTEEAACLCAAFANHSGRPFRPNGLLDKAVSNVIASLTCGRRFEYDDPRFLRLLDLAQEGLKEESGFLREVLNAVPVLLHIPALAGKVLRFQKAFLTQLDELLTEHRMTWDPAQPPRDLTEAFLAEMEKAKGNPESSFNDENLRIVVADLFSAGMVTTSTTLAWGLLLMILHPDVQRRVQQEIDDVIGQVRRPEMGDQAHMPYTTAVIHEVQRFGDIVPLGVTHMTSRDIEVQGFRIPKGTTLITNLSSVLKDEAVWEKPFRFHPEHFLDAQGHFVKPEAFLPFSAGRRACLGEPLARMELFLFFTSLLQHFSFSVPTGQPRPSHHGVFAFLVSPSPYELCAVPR
Summary of the method: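 P450-Glo luminescent screen: recombinant CYP2D6 enzyme–proluciferin substrate mix preincubated with compound 10 min at room temperature, then NADPH regeneration added for 1 h at room temperature. Detection reagent added for 20 min; luciferin light read as relative luminescence units.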
For CC(=O)C1CCOC1=O (stereo not drawn), the “activity change, negative = inhibition” value was 12%. For C[C@]12CCC(=O)C=C1CC[C@@H]1[C@H]3CC[C@](C)(O)[C@@]3(C)CC[C@@H]12, the Potency was 43.5 µM (active). CC(=O)OCC1=C(C(=O)O)N2C(=O)[C@@H](N)[C@H]2SC1 was tested, and the Potency was 5.35 µM (active). With CC(C)NC(C)C the “activity change, negative = inhibition” value was -4.88%. CN1CCC(O)(c2ccc(F)cc2)C(C(=O)c2ccc(F)cc2)C1 (stereo not drawn) was tested, and the Potency was 24.5 µM (active). CC(C)(C)NCC(O)c1cc(Cl)c(N)c(C(F)(F)F)c1 (stereo not drawn) was tested, and the Potency was 15.5 µM (active). For COc1cccc(C(=O)CCN[C@@H](C)[C@H](O)c2ccccc2)c1, the Potency was 1.55 µM (active). In the case of C[C@H](N)C(=O)c1ccccc1, the Potency is reported as 42.2 µM (active). In the case of C[C@]12CC[C@H]3[C@@H](CC[C@@]45O[C@H]4C(O)=C(C#N)C[C@]35C)[C@H]1CC[C@H]2O, the “activity change, negative = inhibition” value is reported as 6.45%. With CC1(C)C(C=C(Cl)Cl)C1C(=O)OC(C#N)c1cccc(Oc2ccccc2)c1 (stereo not drawn) the “activity change, negative = inhibition” value was -21.7%. With CCCOC(=O)c1cncn1C(C)c1ccccc1 (stereo not drawn) the “activity change, negative = inhibition” value was -25.8%. COC(=O)[C@@H](N)CCCN/C(N)=N/[N+](=O)[O-] was tested, and the “activity change, negative = inhibition” value was 2.07%. CCOP(=S)(OCC)Oc1ccc2c(C)c(Cl)c(=O)oc2c1 was tested, and the Potency was 15.5 µM (active). In the case of O=C(O)c1ccc(=O)[nH]c1, the “activity change, negative = inhibition” value is reported as -2.66%. For C=CCN1C[C@H](C)N([C@H](c2ccc(C(=O)N(CC)CC)cc2)c2cccc(OC)c2)C[C@H]1C, the Potency was 2.45 µM (active). In the case of CC[N+]1(CC)CCC(OC(=O)C(O)(c2ccccc2)c2ccccc2)C1 (stereo not drawn), the Potency is reported as 12.9 µM (active). For O=c1[nH]oc2c1CCNC2, the “activity change, negative = inhibition” value was -11.7%. In the case of CCCCCCC(=O)CCCCCC/C=C/C[C@@H](O)[C@H](O)[C@@](N)(CO)C(=O)O, the “activity change, negative = inhibition” value is reported as -1.94% [at 23.9 µM].
